# Results reported in the supplement of paper PMC10646978.
# ± gives the standard deviation.
# What was measured:
# Details in all cases: modulator concentration 10 µM
# [1] = system: RAW-Dual (murine macrophage reporter line); assay: NF-kB reporter (SEAP) activity fold change vs agonist alone; higher = enhanced NF-kB activity
# Method in brief: (§1)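 RAW-Dual murine macrophage reporter cells were plated at 50 000 per well in 384-well plates, pin-transferred compound to 10 μM final, and pre-incubated for 1 hour at 37 °C before a PRR agonist was added and the cells incubated overnight. NF-κB activity was read from supernatant SEAP with QUANTI-Blue at 620 nm absorbance, and IRF activity from Lucia luciferase with QUANTI-Luc by luminescence. Each signal was expressed as fold change by dividing by the mean agonist-only control on the same plate. Two replicate plates were averaged, with errors obtained by propagation.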
# [2] = system: RAW-Dual (murine macrophage reporter line); assay: IRF reporter (Lucia luciferase) activity fold change vs agonist alone; higher = enhanced IRF activity
# Method in brief: as §1
# [3] = system: RAW-Dual (murine macrophage reporter line); assay: viability score (confluency relative to resting cells, overnight) (fraction); higher = more viable, active = viable (0.7 or more)
# Method in brief: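 A compound met the cutoff when both of two confluency masks exceeded 70% of resting cells. Those masks were made with IncuCyte software from IncuCyte images of RAW-Dual macrophages treated overnight at 10 μM final. This is the basis of the viability score, which is confluency relative to resting cells.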
# [4] = agonist: CpG ODN 1826 0.5 ug/mL
Compound,"NF-kB reporter [1, 4]",NF-kB reporter ([1]; agonist: LPS 0.1 ug/mL),NF-kB reporter ([1]; agonist: MPLA […]),IRF reporter ([2]; agonist: 3'3'-cGAMP 10 ug/mL),IRF reporter ([2]; agonist: LPS 0.1 ug/mL),IRF reporter ([2]; agonist: MPLA […]),viability score [3]
NC[C@@H]1O[C@H](O[C@@H]2[C@@H](CO)OC(O[C@@H]3[C@@H](O)[C@H](N)C[C@H](N)[C@H]3O[C@H]3O[C@H](CN)[C@@H](O)[C@H](O)[C@H]3N)[C@@H]2O)[C@H](N)[C@@H](O)[C@@H]1O.O=S(=O)(O)O (stereo partly drawn),0.993 ± 0.074,1.01 ± 0.091,0.983 ± 0.025,0.908 ± 0.09,1.02 ± 0.081,1.11 ± 0.12,1 (active)
Nc1ccn(C2OC(CO)C(O)C2O)c(=O)n1 (stereo not drawn),1 ± 0.082,0.875 ± 0.092,1.49 ± 0.44,0.96 ± 0.052,1.25 ± 0.2,1.26 ± 0.27,1.03 (active)
Br.Cc1ccc(Sc2ccccc2N2CCNCC2)c(C)c1,0.328 ± 0.078,0.944 ± 0.11,1.78 ± 0.15,0.491 ± 0.057,1.27 ± 0.32,1.03 ± 0.12,0.527 (inactive)
O=C(O)c1ccccc1O,1.03 ± 0.23,1.04 ± 0.18,0.923 ± 0.052,0.925 ± 0.03,1.34 ± 0.12,1.23 ± 0.094,0.995 (active)
CC(C)NNC(=O)c1ccncc1 [Prestw-176],1.04 ± 0.078,1.06 ± 0.088,1.02 ± 0.022,1.02 ± 0.068,0.958 ± 0.083,1.01 ± 0.093,0.997 (active)
CCN(CC)CCOCCOC(=O)C1(c2ccccc2)CCCC1 [Prestw-387],0.668 ± 0.12,1.14 ± 0.12,0.993 ± 0.12,0.684 ± 0.019,1.03 ± 0.12,1.11 ± 0.19,0.993 (active)
Cc1cn([C@H]2C=C[C@@H](CO)O2)c(=O)[nH]c1=O [Prestw-1279],1.13 ± 0.11,1.05 ± 0.13,0.957 ± 0.077,0.969 ± 0.074,0.94 ± 0.092,0.877 ± 0.13,0.998 (active)
COC(c1ccccc1)(c1ccccc1)[C@H](Oc1nc(C)cc(C)n1)C(=O)O,1.32 ± 0.18,1.08 ± 0.11,0.901 ± 0.055,1.05 ± 0.043,1.3 ± 0.14,1.15 ± 0.11,1 (active)
COc1ccc([C@H]2CNC(=O)C2)cc1OC1CCCC1,2.61 ± 0.4,2.21 ± 0.38,1.9 ± 0.14,0.902 ± 0.039,1.03 ± 0.22,1.41 ± 0.15,0.982 (active)
